Bioassay records: PubChem, National Center for Advancing Translational Sciences (NCATS)
An excerpt weighted towards active compounds, which were near 19% of everything screened.
TGFb inhibitor – inhibitors of TGF-b signaling. HepG2 CAGA-GFP TGF-b/SMAD3 reporter, GFP fluorescence, 18 h; TGF-beta stimulated, 500 pg/mL final. Potency, µM (top dose mostly 46.1 µM), for inactives: top-dose activity, negative = inhibition, actives largely listed as inhibitors. hit rate 1.2% among 410,000. AID 588855; note: potency is the fitted concentration of half-maximal effect; % is set by controls: 0 for no effect and ±100 for the full control effect; nearly all actives have a fitted effect of over 65% in size
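Inhibition was scored as loss of TGF-beta-induced (500 pg/mL final, 18 hours, 37 degrees C) GFP in HEPG2 cells carrying a CAGA-GFP reporter, in DMEM with 1% FBS. Well GFP was summed per cell; Activity was normalised to unstimulated and stimulated DMSO wells, then concentration-response fitting.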
IL1B secr inh – inflammasome signaling inhibition, IL-1 beta readout; activity change, % at 57.5 µM; THP-1 LPS/ATP IL-1B secretion, AlphaLISA, 16 h; stronger effect = lower value; hit rate 4.7% among 360,000; AID 743279; in the data active = activity change below about -50%; inconclusive = mostly about -30% to -49%; note: % is set by controls: 0 for no effect and ±100 for the full control effect
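THP-1 cells pretreated 1 hr with compounds (up to 57.5 uM final), then stimulated with LPS (250 ng/mL final) plus ATP (1.25 mM final); secreted IL-1B measured by AlphaLISA after 16 hr, decreased signal indicating inhibition.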
TDP1 cell noCPT – qHTS for Inhibitors of human tyrosyl-DNA phosphodiesterase 1 (TDP1): qHTS in cells in absence of CPT | DT40 Tdp1-/- hTDP1 cells, no CPT, ATP luminescence, 48 h | Potency, µM (series often up to 46.2 µM), without a hit: at the top dose activity change, negative = growth inhibition, most hits filed as inhibitors | hit rate 15% among 420,000; note: potency is the fitted concentration of half-maximal effect; % is set by controls: 0 for no effect and ±100 for the full control effect; nearly all actives have a fitted effect of over 55% in size
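Luminescent ATP content (CellTiter-Glo) served as the growth readout. Knockout chicken DT40 cells expressing human TDP1 were exposed to compounds without camptothecin for a minimum 48 hr at 37 °C.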
TDP1 block – TDP1 (human) enzyme inhibition; Q9NUW8; Potency, µM (highest dose often 130 µM), without a hit: at the top dose activity change, negative = inhibition, usual class: inhibitors; hit rate 0.28% among 350,000; recombinant TDP1, AlphaScreen DNA substrate cleavage; AID 485290; note: potency is the fitted concentration of half-maximal effect; % is set by controls: 0 for no effect and ±100 for the full control effect; nearly all actives have a fitted effect of over 40% in size
Target sequence (Q9NUW8 whole entry, looked up): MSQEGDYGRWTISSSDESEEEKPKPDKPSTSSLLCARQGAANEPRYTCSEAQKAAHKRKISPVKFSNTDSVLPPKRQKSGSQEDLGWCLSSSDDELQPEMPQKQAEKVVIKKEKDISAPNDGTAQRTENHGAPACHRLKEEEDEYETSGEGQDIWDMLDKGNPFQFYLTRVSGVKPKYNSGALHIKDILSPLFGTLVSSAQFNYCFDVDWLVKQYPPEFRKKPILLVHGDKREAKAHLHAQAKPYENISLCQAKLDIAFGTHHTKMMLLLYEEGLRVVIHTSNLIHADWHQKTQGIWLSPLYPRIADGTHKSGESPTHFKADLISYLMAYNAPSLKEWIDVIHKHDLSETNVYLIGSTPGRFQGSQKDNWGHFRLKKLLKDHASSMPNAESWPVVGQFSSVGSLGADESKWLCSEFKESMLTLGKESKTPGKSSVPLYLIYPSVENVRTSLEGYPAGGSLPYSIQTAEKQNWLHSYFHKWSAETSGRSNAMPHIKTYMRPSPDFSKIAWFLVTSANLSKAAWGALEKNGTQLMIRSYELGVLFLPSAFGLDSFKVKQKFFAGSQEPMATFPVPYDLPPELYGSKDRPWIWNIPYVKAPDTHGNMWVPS
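Recombinant E. coli-expressed Tdp1 (1 nM) preincubated with compound 15 min at RT, then 5'-biotin/3'-phosphotyrosine-FITC DNA substrate (15 nM) added for 5 min. AlphaScreen beads (10 ug/ml) added, 10 min RT; tyrosine-FITC cleavage read as signal loss.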
HepG2 tox – counter-screen for TGF-b inhibitors: cytotoxicity in HepG2 cells; HepG2 CAGA-GFP viability, ATP luminescence, 18 h; Potency, µM (titrated, usually from 46.1 µM), for inactives: at the highest dose activity change, negative = cytotoxicity, hits mostly cytotoxic; hit rate 0.76% among 410,000; note: potency is the fitted concentration of half-maximal effect
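CellTiter-Glo luminescence gave cytotoxicity after 18 hours at 37 degrees C. The cells were HepG2 CAGA-GFP in 1% FBS DMEM, stimulated with 500 pg/mL TGF-beta after compound addition. %Activity was normalised to no-cell wells (complete cell-killing) and DMSO (no toxicity), and curves were fitted and classified.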
DT40 TDP1 CPT – DT40-hTDP1 cell growth loss with CPT; chicken DT40 Tdp1-/-;hTDP1 cells + 20 nM CPT, ATP luminescence, 48 h; Potency, µM (series often up to 46.2 µM), inactives show at the highest dose activity change, negative = growth inhibition, usual class: inhibitors; hit rate 12% among 420,000; note: potency is the fitted concentration of half-maximal effect; % is set by controls: 0 for no effect and ±100 for the full control effect; nearly all actives have a fitted effect of over 55% in size
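Chicken DT40 Tdp1-/- cells complemented with human TDP1, 400 cells/well, exposed to compounds plus 20 nM camptothecin for at least 48 h at 37 C; viability read as ATP content by CellTiter-Glo luminescence.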
Numbers without * were called inactive; ? = inconclusive; nt = no result given; [ ] = remark or other dose. Unless noted, calls come from the whole dose curve; as a rule, active = well fitted curve in the direction sought with a large enough effect; inconclusive = small, poorly fitted or top-dose-only effect, or another doubt; inactive = no such curve, though single readings can be large; an effect the other way counts as inactive or inconclusive.

SMILES	TGFb inhibitor	IL1B secr inh	TDP1 cell noCPT	TDP1 block	HepG2 tox	DT40 TDP1 CPT
Cc1ccccc1S(=O)Cc1ccc(C(=O)NC2CC2)o1 (centres undefined)	-2.0%	-9.0	0.0%	2.1%	5.2%	2.7%
CCN1CCc2nc3sc(C(=O)c4ccccc4)c(N)c3cc2C1	80.2%	nt	3.66µM*	4.6%	-16.2%	2.59µM*
COc1cc(C(=O)Nc2ccc(S(=O)(=O)N3CCc4ccccc43)cc2)cc(OC)c1OC	9.7%	-11.1	16.4µM*	4.0%	-4.2%	?
CCCN(CCC)CCNC(=O)c1sc2nc3n(c(=O)c2c1C)CCCCC3	3.3%	nt	-25.1%	0.0%	-24.1%	?
Cc1cc(C)cc(NC(=O)CCCn2c3ccccc3c(=O)c3ccccc32)c1	?	nt	23.1µM*	4.0%[12.3 µM]	-46.5%	?
CCC(=O)N1CCc2cc(S(=O)(=O)Nc3ccc4c(c3)OCCO4)ccc21	-9.8%	?	5.17µM*	4.9%	0.5%	9.2µM*
C#CCN(C[C@@H]1[C@@H](OC(=O)NCc2ccco2)[C@@H](OC(=O)NCc2ccco2)CN(C(=O)OC(C)C)N1C(=O)OC(C)C)S(=O)(=O)c1ccc(C)cc1	?	-98.3*	9.2µM*	nt	-1.5%	14.6µM*
CCOC(=O)C1CCN(C(=O)c2cccc(S(=O)(=O)N3c4ccccc4CC3C)c2)CC1 (centres undefined)	-1.9%	3.9	?	0.6%	-3.7%	?
O=C(O)c1ccc(NC(=S)NC(=O)c2cccc(COc3ccccc3)c2)cc1	-2.0%	-54.5*	3.3%	7.7%	-25.6%	-26.4%
Cc1ccc(NC(=O)Cn2c(SCc3ccc(F)cc3)nc3cccnc32)cc1F	-4.0%	nt	-25.7%	-1.2%	-7.1%	-28.2%
Cc1ccc(CNC(=O)c2cc3c(=O)n(Cc4cccnc4)ccc3nc2C)cc1	-1.4%	nt	-19.7%	8.4%	2.9%	-14.2%
O=C(CN1C(=O)NC2(CCCCC2)C1=O)Nc1cccc(S(=O)(=O)N2CCCC2)c1	0.8%	5.5	-3.8%	1.1%	11.0%	?
COc1ccc(-n2nnnc2SCC(=O)Nc2c(C)n[nH]c2C)cc1	-7.7%	12.2	-12.7%	1.7%	-14.7%	-0.9%
COc1ccc(N2CCN(CCNC(=O)Nc3cc(Cl)ccc3OC)CC2)cc1	4.9%	-7.2	?	nt	-16.5%	?
Cc1ccc(NS(=O)(=O)c2cc3[nH]c(=O)c(=O)[nH]c3cc2C)cc1N(C)C	-3.7%	nt	-0.1%	8.7%	-4.7%	0.1%
CCn1c(-c2ccccc2F)nc2cc(C(=O)NCc3ccc(C)o3)cc(NC(C)=O)c21	nt	nt	2.1%	nt	nt	-10.0%
COc1ccc(Cn2c(C(=O)O)c(CNCc3ccc(C)o3)c3ccc(C)cc32)cc1	-26.1%	nt	?	8.5%	-32.1%	?
CCOC(=O)c1c(C)oc2nc(C)nc(Nc3cc(C)cc(C)c3)c12	-3.7%	nt	0.3%	-1.1%	-6.2%	4.6%
Cc1ccc(OCc2cc(C(=O)N3CCCC3)no2)cn1	-15.1%	-2.6	?	5.9%	-7.0%	-29.8%
Oc1ccc2ccccc2c1CN1CCN(C/C=C/c2ccccc2)CC1	-34.5%	-76.7*	-13.0%	6.9%	-23.3%	-33.4%
COC1(C#CC2C=CC(OC(C)=O)C(COC(C)=O)O2)CCCCC1 (centres undefined)	nt	nt	nt	4.8%[21 µM]	nt	nt
COc1ccc(C)cc1NC(=S)N1CC(C)OC(C)C1 (centres undefined)	-23.3%	0.0	18.3%	3.3%	-3.5%	-9.1%
CCc1cc2c(cc3c(=O)n(CC(=O)NCc4cc(Br)ccc4OC)ncn32)s1	-4.5%	nt	?	1.0%	8.0%	-29.3%
Cc1ccc([C@H]2C[C@H](n3cc(-c4ccc(F)cc4)nn3)[C@@H](O)CN2C(=O)C2CCCCC2)cc1	6.7%	-7.2	-10.9%	nt	-0.4%	-26.4%
Cc1ccc(NC(=O)CCc2nc3cccnc3n2-c2ccccc2)cc1Cl	1.2%	nt	16.4µM*	6.4%	-27.5%	16.4µM*
SMILES	TGFb inhibitor	IL1B secr inh	TDP1 cell noCPT	TDP1 block	HepG2 tox	DT40 TDP1 CPT
CCn1cnnc1SCC(=O)NCC1COc2ccccc2O1 (centres undefined)	-0.2%	0.0	1.84µM*	-0.8%[56.1 µM]	5.5%	-2.2%
O=C(O)CCCNc1cc(N2CCN(C(=O)c3ccco3)CC2)c2noc3c2c1C(=O)c1ccccc1-3	75.7%	?	?	5.4%	-36.3%	?
CCCCCCCCN1C(=O)[C@H](CC(=O)NCc2ccc(C)o2)C[C@@]2(C(=O)OC)CCCCC=C12	nt	-53.9*	20.6µM*	nt	nt	?
COc1ccc(-c2ccc3[nH]c4c(c3c2)CCN2C[C@@H]([C@H](C)O)[C@@H](N(C)C(=O)Nc3cc(Cl)cc(Cl)c3)C[C@@H]42)cc1	?	0.0	4.61µM*	nt	-63.2%	9.2µM*
CCc1cc(C(=O)N2CCCC(C(=O)c3ccc(OC)c(F)c3)C2)n(C)n1 (centres undefined)	-22.2%	35.0	?	1.0%	-22.2%	?
C/C=C1\COC(C(=O)NCCOCCO)(C(F)(F)F)C=C1C=C1CCCCC1 (centres undefined)	12.6µM*	nt	nt	5.0%	-57.4%	nt
CCOc1c(Br)cc(C(=O)Nc2cccc(S(=O)(=O)N3CCOCC3)c2)cc1OC	-10.8%	-20.0	23.1µM*	nt	-10.6%	?
COc1cc([N+](=O)[O-])cc2sc(NC(=O)C3CC3)nc12	-39.5%	-28.6	0.6%	-1.2%	-14.2%	13.7%
Clc1cccc(CSc2nnc(C3CCNCC3)o2)c1	-8.2%	nt	?	2.6%	-7.9%	-25.8%
O=[N+]([O-])c1ccc(NN=C2CCCCC2)c([N+](=O)[O-])c1	14.2%	-2.1	?	nt	1.1%	?
CCOc1ccc(S(=O)(=O)Nc2ccc(C(=O)NN)cc2)cc1	-3.5%	45.2	-14.5%	nt	3.0%	?
Cc1cccc(NC(=O)CSc2nc(-c3ccco3)nc3cc(=O)[nH]n23)c1	?	nt	-24.4%	44.7µM*	-11.6%	-22.8%
O=c1c2ccccc2oc2cc(-c3ccc(CN4CCOCC4)cc3)ccc12	?	0.0	16.4µM*	3.0%	-17.4%	13µM*
